Experimental data reported in ChEMBL document CHEMBL1961873, “Compounds: GSK PKIS; Assays: Nanosyn kinase panel” (2012).

What was measured:
[1] = target: Mitogen-activated protein kinase kinase kinase kinase 4 (Homo sapiens) (UniProt O95819); details: at 1 µM;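 also: reported figure is an averaged inhibition value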
[2] = target: Dual specificity mitogen-activated protein kinase kinase 1 (Homo sapiens) (UniProt Q02750); details: at 0.1 µM
[3] = target: Dual specificity mitogen-activated protein kinase kinase 1 (Homo sapiens) (UniProt Q02750); details: at 1 µM
[4] = target: Misshapen-like kinase 1 (Homo sapiens) (UniProt Q8N4C8); details: at 0.1 µM
[5] = target: Misshapen-like kinase 1 (Homo sapiens) (UniProt Q8N4C8); details: at 1 µM
[6] = target: T1, Serine/threonine-protein kinase 4 (Homo sapiens) (UniProt Q13043); details: at 0.1 µM
T1 sequence (whole entry): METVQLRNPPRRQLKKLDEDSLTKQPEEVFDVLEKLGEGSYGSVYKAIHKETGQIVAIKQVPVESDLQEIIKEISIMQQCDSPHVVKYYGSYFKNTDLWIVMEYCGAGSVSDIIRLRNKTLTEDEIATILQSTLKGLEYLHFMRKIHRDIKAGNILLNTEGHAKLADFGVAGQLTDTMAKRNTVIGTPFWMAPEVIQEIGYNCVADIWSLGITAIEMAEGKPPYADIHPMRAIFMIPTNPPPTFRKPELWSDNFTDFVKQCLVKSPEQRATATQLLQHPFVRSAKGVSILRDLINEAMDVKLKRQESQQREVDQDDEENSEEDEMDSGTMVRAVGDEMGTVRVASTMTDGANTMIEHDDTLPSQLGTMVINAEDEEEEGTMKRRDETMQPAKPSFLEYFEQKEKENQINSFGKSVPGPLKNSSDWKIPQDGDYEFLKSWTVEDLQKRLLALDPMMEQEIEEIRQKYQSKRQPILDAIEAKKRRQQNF

[7] = target: T1, Serine/threonine-protein kinase 4 (Homo sapiens); details: at 1 µM
[8] = target: T2, Serine/threonine-protein kinase 3 (Homo sapiens) (UniProt Q13188); details: at 0.1 µM
T2 sequence (whole entry): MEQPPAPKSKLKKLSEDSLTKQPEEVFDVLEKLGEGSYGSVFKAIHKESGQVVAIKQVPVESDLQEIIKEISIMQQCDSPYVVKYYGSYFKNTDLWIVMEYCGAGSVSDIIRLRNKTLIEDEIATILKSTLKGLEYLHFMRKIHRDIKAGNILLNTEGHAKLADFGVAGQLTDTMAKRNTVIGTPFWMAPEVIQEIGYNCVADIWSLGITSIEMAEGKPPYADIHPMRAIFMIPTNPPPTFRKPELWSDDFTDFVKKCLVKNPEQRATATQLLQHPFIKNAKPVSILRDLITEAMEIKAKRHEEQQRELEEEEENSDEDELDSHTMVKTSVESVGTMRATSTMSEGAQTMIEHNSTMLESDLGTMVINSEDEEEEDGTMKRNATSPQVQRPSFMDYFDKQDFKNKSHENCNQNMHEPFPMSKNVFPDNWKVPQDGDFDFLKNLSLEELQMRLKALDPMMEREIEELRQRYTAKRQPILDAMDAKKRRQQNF

[9] = target: T2, Serine/threonine-protein kinase 3 (Homo sapiens); details: at 1 µM
[10] = target: Serine/threonine-protein kinase 26 (Homo sapiens) (UniProt Q9P289); details: at 0.1 µM
Sequence of Serine/threonine-protein kinase 26 (Homo sapiens) (Q9P289 2-416 limits assumed): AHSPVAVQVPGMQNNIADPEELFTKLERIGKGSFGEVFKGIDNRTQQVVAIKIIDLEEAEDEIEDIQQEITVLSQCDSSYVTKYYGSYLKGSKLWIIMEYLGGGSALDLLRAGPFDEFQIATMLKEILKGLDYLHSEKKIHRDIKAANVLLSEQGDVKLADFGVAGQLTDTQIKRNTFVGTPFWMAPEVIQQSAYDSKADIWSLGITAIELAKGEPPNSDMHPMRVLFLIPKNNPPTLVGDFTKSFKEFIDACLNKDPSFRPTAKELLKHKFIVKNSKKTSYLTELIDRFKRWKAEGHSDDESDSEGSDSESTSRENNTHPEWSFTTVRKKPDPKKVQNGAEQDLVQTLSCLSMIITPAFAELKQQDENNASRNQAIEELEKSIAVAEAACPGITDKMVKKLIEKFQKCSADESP

Sequence of Misshapen-like kinase 1 (Homo sapiens) (Q8N4C8 whole entry, looked up): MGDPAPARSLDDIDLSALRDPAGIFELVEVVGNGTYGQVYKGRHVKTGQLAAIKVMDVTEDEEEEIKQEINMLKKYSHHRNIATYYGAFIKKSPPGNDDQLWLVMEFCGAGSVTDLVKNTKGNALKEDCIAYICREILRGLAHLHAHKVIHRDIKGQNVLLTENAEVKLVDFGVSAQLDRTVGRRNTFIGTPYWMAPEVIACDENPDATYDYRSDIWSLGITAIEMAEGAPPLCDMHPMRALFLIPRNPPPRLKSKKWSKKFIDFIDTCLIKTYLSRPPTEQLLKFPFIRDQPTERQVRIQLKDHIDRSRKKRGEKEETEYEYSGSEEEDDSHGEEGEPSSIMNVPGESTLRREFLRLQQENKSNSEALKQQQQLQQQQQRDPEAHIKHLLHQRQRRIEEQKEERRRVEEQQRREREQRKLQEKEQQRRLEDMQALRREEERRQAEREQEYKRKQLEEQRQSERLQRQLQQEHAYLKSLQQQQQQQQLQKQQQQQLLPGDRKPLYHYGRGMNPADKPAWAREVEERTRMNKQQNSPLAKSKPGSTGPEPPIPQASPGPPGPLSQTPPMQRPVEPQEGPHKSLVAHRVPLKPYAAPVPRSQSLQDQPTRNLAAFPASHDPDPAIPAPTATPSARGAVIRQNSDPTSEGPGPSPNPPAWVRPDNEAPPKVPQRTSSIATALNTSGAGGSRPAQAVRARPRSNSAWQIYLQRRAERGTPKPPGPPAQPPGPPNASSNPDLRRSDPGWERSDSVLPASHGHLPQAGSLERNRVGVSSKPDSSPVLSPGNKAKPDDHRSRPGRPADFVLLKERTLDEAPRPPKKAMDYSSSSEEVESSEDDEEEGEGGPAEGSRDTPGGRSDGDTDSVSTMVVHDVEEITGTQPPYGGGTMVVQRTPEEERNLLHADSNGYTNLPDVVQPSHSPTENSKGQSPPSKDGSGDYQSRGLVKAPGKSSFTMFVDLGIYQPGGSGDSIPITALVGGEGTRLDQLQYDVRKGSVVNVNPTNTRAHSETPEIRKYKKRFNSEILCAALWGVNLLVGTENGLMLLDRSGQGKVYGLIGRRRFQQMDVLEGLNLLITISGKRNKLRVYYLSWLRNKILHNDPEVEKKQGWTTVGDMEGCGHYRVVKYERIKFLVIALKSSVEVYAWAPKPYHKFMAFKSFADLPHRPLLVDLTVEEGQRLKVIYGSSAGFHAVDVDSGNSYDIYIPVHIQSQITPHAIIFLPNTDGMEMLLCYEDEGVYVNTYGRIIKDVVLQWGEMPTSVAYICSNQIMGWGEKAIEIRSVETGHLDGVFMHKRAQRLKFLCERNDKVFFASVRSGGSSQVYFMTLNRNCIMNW
Sequence of Mitogen-activated protein kinase kinase kinase kinase 4 (Homo sapiens) (O95819 2-1239 limits assumed): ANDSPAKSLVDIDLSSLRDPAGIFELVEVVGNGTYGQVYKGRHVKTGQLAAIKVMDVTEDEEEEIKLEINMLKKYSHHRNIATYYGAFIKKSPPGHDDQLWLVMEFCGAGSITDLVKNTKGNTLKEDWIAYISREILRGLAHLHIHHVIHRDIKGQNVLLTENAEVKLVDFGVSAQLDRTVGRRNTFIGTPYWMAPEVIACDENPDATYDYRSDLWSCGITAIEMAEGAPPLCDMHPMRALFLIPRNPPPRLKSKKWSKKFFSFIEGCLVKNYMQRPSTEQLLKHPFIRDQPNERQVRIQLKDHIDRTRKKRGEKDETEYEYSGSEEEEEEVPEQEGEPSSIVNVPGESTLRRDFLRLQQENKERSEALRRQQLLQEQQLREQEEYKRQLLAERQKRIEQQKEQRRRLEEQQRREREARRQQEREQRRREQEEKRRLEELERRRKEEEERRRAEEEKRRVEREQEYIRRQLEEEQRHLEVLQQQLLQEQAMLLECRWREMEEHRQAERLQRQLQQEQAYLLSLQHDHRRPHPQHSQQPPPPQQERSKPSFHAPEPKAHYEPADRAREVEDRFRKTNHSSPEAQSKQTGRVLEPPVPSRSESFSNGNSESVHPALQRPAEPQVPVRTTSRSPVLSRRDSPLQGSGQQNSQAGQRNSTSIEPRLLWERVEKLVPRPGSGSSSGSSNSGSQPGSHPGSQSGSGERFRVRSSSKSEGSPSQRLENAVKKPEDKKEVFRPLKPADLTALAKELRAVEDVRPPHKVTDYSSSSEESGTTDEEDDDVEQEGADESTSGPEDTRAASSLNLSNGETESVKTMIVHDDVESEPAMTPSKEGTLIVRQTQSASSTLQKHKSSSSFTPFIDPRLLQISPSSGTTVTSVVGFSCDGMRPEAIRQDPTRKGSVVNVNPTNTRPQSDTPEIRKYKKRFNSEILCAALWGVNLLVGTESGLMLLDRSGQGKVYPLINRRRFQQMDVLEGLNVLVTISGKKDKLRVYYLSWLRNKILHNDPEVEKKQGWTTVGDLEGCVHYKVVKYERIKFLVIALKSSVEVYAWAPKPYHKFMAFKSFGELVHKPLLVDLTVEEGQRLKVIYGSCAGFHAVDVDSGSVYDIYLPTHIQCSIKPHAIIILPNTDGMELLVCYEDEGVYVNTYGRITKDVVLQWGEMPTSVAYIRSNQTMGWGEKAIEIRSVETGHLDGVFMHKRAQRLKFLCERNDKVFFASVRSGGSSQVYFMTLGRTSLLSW
Sequence of Dual specificity mitogen-activated protein kinase kinase 1 (Homo sapiens) (Q02750 whole entry): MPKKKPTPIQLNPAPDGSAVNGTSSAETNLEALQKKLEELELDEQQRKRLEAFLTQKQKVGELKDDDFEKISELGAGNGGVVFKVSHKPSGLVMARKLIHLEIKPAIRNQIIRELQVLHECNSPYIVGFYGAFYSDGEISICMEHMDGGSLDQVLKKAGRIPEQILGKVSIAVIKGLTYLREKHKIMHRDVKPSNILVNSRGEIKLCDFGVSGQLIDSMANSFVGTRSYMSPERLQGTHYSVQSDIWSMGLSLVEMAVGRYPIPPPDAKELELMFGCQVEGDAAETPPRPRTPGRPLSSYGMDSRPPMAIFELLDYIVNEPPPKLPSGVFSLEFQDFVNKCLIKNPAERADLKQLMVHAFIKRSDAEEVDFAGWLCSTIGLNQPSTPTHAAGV

Row | SMILES | inhibition [1] | inhibition [2] | inhibition [3] | inhibition [4] | inhibition [5] | inhibition [6] | inhibition [7] | inhibition [8] | inhibition [9] | inhibition [10]
1 | CCn1c(-c2nonc2N)nc2ccncc21 | 3.87% | 2.48% | 1.41% | 3.12% | 3.29% | 2.91% | 1.83% | 3.05% | 1.74% | 1.67%
2 | Nc1nc(-c2ccc3c(c2)C(=Cc2cc(Br)c(O)c(Br)c2)C(=O)N3)cs1 | 75.3% | -1.03% | -1.25% | 10.2% | 56.9% | -2.22% | 9.55% | -2.3% | 12.2% | 0.73%
3 | Cn1cc(C=C2C(=O)Nc3cccnc32)c2ccccc21 | 29% | 2.69% | 7.29% | 7.13% | 23.6% | 13.7% | 47.9% | 10.5% | 33.8% | 1.41%
4 | O=C1NC(=O)C(c2ccc(Cl)cc2)=C1Nc1ccc(Cl)c(C(=O)O)c1 | 0.73% | -2.44% | -3.36% | -0.82% | -0.69% | -1.86% | -3.6% | -2.71% | -2.5% | -0.06%
5 | Nc1ncnc2occ(-c3ccc(NC(=O)Nc4cccc(C(F)(F)F)c4)cc3)c12 | 12.3% | 4.53% | 4.91% | 3.8% | 8.17% | 5.73% | 15.6% | 5.7% | 13.3% | -2.6%
6 | N#Cc1c(NC(=O)c2cccc3ccccc23)sc2c1CCCC2 | 13.8% | 3.76% | 3.46% | 5.15% | 11.1% | 3.4% | 4.3% | 2.39% | 3.8% | -1.1%
7 | O=C(Nc1n[nH]c2nc(-c3ccco3)c(Br)cc12)C1CC1 | 8.55% | 3.9% | 3.63% | 5.14% | 8.29% | 5.17% | 4% | 6.08% | 5.58% | -1.82%
8 | c1cnn2ncc(-c3ccnc(Nc4ccc5c(c4)OCCO5)n3)c2c1 | 51.5% | 7.35% | 27.8% | 9.95% | 40.4% | 7.88% | 19.1% | 7.54% | 16.1% | -1.31%
9 | COc1ccccc1Nc1ncc(-c2ccccc2)o1 | 26.2% | 4.67% | 3.89% | 6.62% | 17.3% | 3.93% | 5.16% | 6.13% | 7.36% | -1.34%
10 | COc1cccc(-n2ncc3c(N/N=C/c4cccc(F)c4)ncnc32)c1 | 35% | 3.46% | 3.27% | 7.28% | 25.8% | 3.89% | 8.39% | 2.89% | 6.96% | -0.8%
11 | CS(=O)(=O)CCN(CC#N)Cc1ccc(-c2ccc3ncnc(Nc4ccc(OCc5cccc(F)c5)c(Cl)c4)c3c2)o1 | 5% | 2.47% | 0.44% | 3.04% | 3.9% | 0.41% | 0.1% | 0.67% | 1.66% | -1.31%
12 | COC(=O)Nc1nc2cc(Oc3ccc(NC(=O)Nc4cccc(C(=O)O)c4)cc3)ccc2[nH]1 | 5.9% | 0.36% | 0.97% | 1.59% | 4.38% | 7.79% | 11.2% | 7.55% | 10.9% | 1.75%
13 | Nc1nc(-c2ccccn2)c(-c2ccc3ncccc3n2)s1 | 9.69% | 2.95% | 2.78% | 5.37% | 7.86% | 5.62% | 6.85% | 5.79% | 6.4% | -2.14%
14 | COc1cc2ncn(-c3cc(O[C@H](C)c4ccccc4Cl)c(C(N)=O)s3)c2cc1OC | 18.6% | 4.68% | 4.4% | 5.71% | 16.9% | 40.3% | 77% | 34.7% | 73.8% | -3.36%
15 | O=C1Nc2ccc(C(=O)c3ccco3)cc2C1=Cc1cc(Cl)c(O)c(Cl)c1 | 75.8% | 2.93% | 9.42% | 18.1% | 61.8% | 21.7% | 66.8% | 20.4% | 65.3% | 3.9%
16 | CCn1c(-c2nonc2N)nc2cncc(C(=O)N3CC[C@H](N)C3)c21 | 5.7% | 6.85% | 6.13% | 7.01% | 6.82% | 3.69% | 4.11% | 4.28% | 4.87% | -0.5%
17 | Cc1nnc(-c2ccc(C)c(-c3ccc(C(=O)Nc4cccc(C#N)c4)cc3)c2)o1 | 10.6% | 2.51% | 1.55% | 4.46% | 9.13% | 1.52% | 6% | 2.65% | 6.4% | -1.07%

Row | SMILES | inhibition [1] | inhibition [2] | inhibition [3] | inhibition [4] | inhibition [5] | inhibition [6] | inhibition [7] | inhibition [8] | inhibition [9] | inhibition [10]
18 | NS(=O)(=O)c1ccc(N/N=C2\C(=O)Nc3ccc(C(=O)NCCc4c[nH]cn4)cc32)cc1 | 40% | 6.81% | 16.3% | 11.2% | 32.6% | 56.3% | 86.7% | 46.5% | 83.5% | -0.45%
19 | COc1ccc(COc2ccc(Cc3cnc(N)nc3N)cc2OC)cc1 | 6.03% | 1.66% | 0.97% | 0.71% | 4.81% | 4.51% | 4.23% | 3.88% | 3.04% | 3.22%
20 | CS(=O)(=O)CCNCc1ccc(-c2ccc3ncnc(Nc4ccc(OCc5ccccc5)c(Cl)c4)c3c2)o1 | 3.37% | 1.17% | 1.86% | 1.93% | 1.65% | 0.89% | 2.54% | -1.21% | 0.47% | 0.75%
21 | O=C1NC(=O)C(c2cccc(Cl)c2)=C1Nc1ccc(O)c(Cl)c1 | 7.19% | 0.81% | 7.65% | 2.81% | 7.79% | 33.6% | 75.2% | 24.3% | 66.8% | 1.93%
22 | CN1CCC(C(=O)Nc2n[nH]c3nnc(-c4ccccc4)cc23)CC1 | 14.1% | 6.89% | 5.56% | 6.64% | 14.6% | 4.72% | 13% | 5.88% | 9.3% | -0.64%
23 | CC(=O)Nc1cccc(C#Cc2cncnc2Nc2ccc(OCc3cccc(F)c3)c(Cl)c2)n1 | 8.1% | -0.39% | -1.7% | 0.33% | 10.7% | 4% | 7.41% | 3.99% | 8.13% | 2.55%
24 | Cc1ccc(C(=O)NC2CCCCC2)cc1-c1ccc(C(=O)NCC2CC2)cc1 | 0.87% | 4.37% | 4.68% | 4.93% | 1.64% | 5.76% | 4.46% | 6.92% | 4.05% | 1.41%
25 | O=C1NC(=O)C(c2ccccc2Cl)=C1Nc1cccc(O)c1 | 6.87% | 1.44% | 1.89% | 3.8% | 5.96% | 7.3% | 27.2% | 7.12% | 22.5% | -0.62%
26 | COc1cc(C)c(NC(=O)CN(C)C)cc1Nc1nc(Nc2cccc(F)c2C(N)=O)c2cc[nH]c2n1 | 17.8% | 3.12% | 6.41% | 3.15% | 13.8% | 4.73% | 17.7% | 5.85% | 7.94% | 0.41%
27 | CCn1c(-c2nonc2N)nc2c(N3CCCC3)nccc21 | 2.78% | -2.28% | -2.11% | 0.71% | 2.4% | -1.49% | -1.2% | -2.05% | 0.3% | 0.47%
28 | NC(=O)c1ccc(-c2nc(-c3ccccn3)c(-c3ccc4c(c3)OCO4)[nH]2)cc1 | 5.75% | 3.95% | 3.52% | 2.63% | 7.53% | 3.9% | 3.51% | 4.2% | 3.42% | -0.92%
29 | Fc1cccc(COc2ccc(Nc3ncnc4sc(-c5cccs5)cc34)cc2Cl)c1 | 6.34% | 2.3% | 4% | 1.45% | 2.51% | 0.07% | 0.3% | -1.67% | -0.19% | -0.02%
30 | Cc1ccc(NC(=O)c2ccnc(N3CCCC3)c2)cc1-c1ccc(C(=O)NCC2CC2)cc1 | 10.9% | 5.95% | 5.8% | 11.6% | 10.5% | 8.79% | 9.83% | 9.39% | 9.53% | 4.41%
31 | CCCN1CCC(Oc2cc(Nc3nc(Nc4cccc(F)c4C(N)=O)c4cc[nH]c4n3)c(OC)cc2Cl)CC1 | 3.64% | 0.84% | 20.6% | 1% | 1.71% | -0.56% | 1.54% | -0.96% | 0.14% | 1.68%
32 | NCc1ccc(-c2nc(-c3ccc(Cl)c(O)c3)c(-c3ccncc3)[nH]2)cc1 | 17.2% | 0.8% | 2.23% | 4.99% | 14.1% | 0.18% | 0.25% | -1% | -1.23% | 0.12%
33 | COc1ccc2cc(-c3c(-c4ccncc4)nc(-c4ccc([S+](C)[O-])cc4)n3C)ccc2c1 (stereo not given) | 8.42% | 4.05% | 3.39% | 3.38% | 9.34% | 4.01% | 4.79% | 6.01% | 8.09% | -0.63%
